Records with an inconclusive call do not appear. Calls of active or inactive are those of the source. Calls follow the shape of the dose curve; as a rule, active = well fitted curve in the direction sought with a large enough effect; inconclusive = small, poorly fitted or top-dose-only effect, or another doubt; inactive = no such curve, though single readings can be large; an effect the other way counts as inactive or inconclusive.
Assays:
[1] = Quantitative High-Throughput drug screen in 47 multiple myeloma cell lines against the NCATS MIPE library collection: KHM11_PLB cell viability assay (AID 1918962); also: nearly all actives have a fitted effect of over 35% in size
In short: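 Viability readout: CellTiter-Glo luminescence following 5 min room-temperature incubation with reagent. Prior exposure: 48 h, 37C, humidified 5% CO2, 500 cells per well.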

[2] = Quantitative High-Throughput drug screen in 47 multiple myeloma cell lines against the NCATS MIPE library collection: JIM1_ECACC cell viability assay (AID 1918964)
In short: (§1)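 We plated 500 myeloma cells per well, pinned in MIPE 4.0 compounds, and incubated for 48 hours at 37C. ATP was then quantified with CellTiter-Glo, with DMSO and media-only wells defining 100% and 0%.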

[3] = Quantitative High-Throughput drug screen in 47 multiple myeloma cell lines against the NCATS MIPE library collection: H1112_PLB cell viability assay (AID 1918967; also: nearly all actives have a fitted effect of over 30% in size)
In short: as §1

[4] = Quantitative High-Throughput drug screen in 47 multiple myeloma cell lines against the NCATS MIPE library collection: KMS27_JCRB cell viability assay (AID 1918970); also: nearly all actives have a fitted effect of over 30% in size
In short: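 Each line is seeded at 500 cells per well and treated with library compounds for 48 hours under 37 °C, 5% CO2. CellTiter-Glo is then added for 5 min at room temperature before median relative luminescence is recorded.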

[5] = Quantitative High-Throughput drug screen in 47 multiple myeloma cell lines against the NCATS MIPE library collection: KMS12BM_JCRB cell viability assay (AID 1918971); also: nearly all actives have a fitted effect of over 35% in size
In short: (§2)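 Relative luminescence from CellTiter-Glo served as the viability signal, referenced to DMSO-treated (100%) and cell-free medium (0%) controls. Treatment lasted 48 hours at 37C with 500 cells per well.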

[6] = Quantitative High-Throughput drug screen in 47 multiple myeloma cell lines against the NCATS MIPE library collection: KMS12PE_JCRB cell viability assay (AID 1918972); also: nearly all actives have a fitted effect of over 30% in size
In short: (§3)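 Approved and investigational drugs from MIPE 4.0 were added by pin tool to 500 cells per well. After 48 hours at 37C, ATP-based CellTiter-Glo luminescence indicated remaining viability.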

[7] = Quantitative High-Throughput drug screen in 47 multiple myeloma cell lines against the NCATS MIPE library collection: KMS26_JCRB cell viability assay (AID 1918975); also: nearly all actives have a fitted effect of over 45% in size
In short: as §2

[8] = Quantitative High-Throughput drug screen in 47 multiple myeloma cell lines against the NCATS MIPE library collection: MOLP8_DSMZ cell viability assay (AID 1918977); also: nearly all actives have a fitted effect of over 45% in size
In short: (§4)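 MIPE 4.0 approved/investigational drugs; 500 cells/well; 48 h 37 °C humidified 5% CO2; CTG luminescence readout; DMSO = 100%, media = 0% viability.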

[9] = Quantitative High-Throughput drug screen in 47 multiple myeloma cell lines against the NCATS MIPE library collection: MM1S_ATCC cell viability assay (AID 1918980); also: nearly all actives have a fitted effect of over 45% in size
In short: as §4

[10] = Quantitative High-Throughput drug screen in 47 multiple myeloma cell lines against the NCATS MIPE library collection: MM1R_ATCC cell viability assay (AID 1918981); also: nearly all actives have a fitted effect of over 35% in size
In short: as §4

[11] = Quantitative High-Throughput drug screen in 47 multiple myeloma cell lines against the NCATS MIPE library collection: INA6_PLB cell viability assay (AID 1918965; also: nearly all actives have a fitted effect of over 55% in size)
In short: as §3

[12] = Quantitative High-Throughput drug screen in 47 multiple myeloma cell lines against the NCATS MIPE library collection: JJN3_DSMZ cell viability assay (AID 1918966; also: nearly all actives have a fitted effect of over 50% in size)
In short: as §1

[13] = Quantitative High-Throughput drug screen in 47 multiple myeloma cell lines against the NCATS MIPE library collection: Karpas25_ECACC cell viability assay (AID 1918968; also: nearly all actives have a fitted effect of over 35% in size)
In short: as §1

[14] = Quantitative High-Throughput drug screen in 47 multiple myeloma cell lines against the NCATS MIPE library collection: KMS20_JCRB cell viability assay (AID 1918973); also: nearly all actives have a fitted effect of over 45% in size
In short: as §1

[15] = Quantitative High-Throughput drug screen in 47 multiple myeloma cell lines against the NCATS MIPE library collection: MMM1_PLB cell viability assay (AID 1918976); also: nearly all actives have a fitted effect of over 35% in size
In short: as §4

[16] = Quantitative High-Throughput drug screen in 47 multiple myeloma cell lines against the NCATS MIPE library collection: NCIH929_DSMZ cell viability assay (AID 1918978); also: nearly all actives have a fitted effect of over 35% in size
In short: as §4

[17] = Quantitative High-Throughput drug screen in 47 multiple myeloma cell lines against the NCATS MIPE library collection: LP1_DSMZ cell viability assay (AID 1918982); also: nearly all actives have a fitted effect of over 35% in size
In short: as §4

[18] = Quantitative High-Throughput drug screen in 47 multiple myeloma cell lines against the NCATS MIPE library collection: KMS21BM_JCRB cell viability assay (AID 1918974); conditions: ATP luminescence, 48 h; viability: at 45.8 µM (top of the series) unless noted
In short: as §1

[19] = Quantitative High-Throughput drug screen in 47 multiple myeloma cell lines against the NCATS MIPE library collection: OCIMY1_PLB cell viability assay (AID 1918979); also: nearly all actives have a fitted effect of over 35% in size
In short: as §4

Measured: Potency
Potency is read from the fitted curve at half-maximal effect.

Cn1c(CNc2ccc(C(=N)N)cc2)nc2cc(C(=O)N(CCC(=O)O)c3ccccn3)ccc21
active: [9] 14.4 µM
inactive: [1] | [2] | [3] | [4] | [5] | [6] | [7] | [8] | [10]

CCS(=O)(=O)c1cccc(-c2cc(C(=O)NC3CCN(C)CC3)c(C)c3[nH]c4ncc(C)cc4c23)c1
active: [1] 0.526 µM | [2] 0.935 µM | [11] 0.418 µM | [12] 1.66 µM | [3] 4.69 µM | [13] 1.18 µM | [4] 1.32 µM | [6] 3.32 µM | [14] 1.32 µM | [7] 2.96 µM | [15] 4.18 µM | [8] 1.05 µM | [16] 1.18 µM | [9] 1.66 µM | [10] 1.66 µM | [17] 7.43 µM

COc1ccc(C(=O)CC2(O)C(=O)Nc3c(Cl)ccc(Cl)c32)cc1 (configuration not stated)
active: [2] 1.05 µM | [12] 6.62 µM | [3] 13.2 µM | [13] 5.26 µM | [4] 1.05 µM | [5] 2.09 µM | [6] 1.32 µM | [7] 2.96 µM | [15] 14.8 µM | [16] 18.7 µM | [9] 18.7 µM | [10] 5.26 µM
inactive: [1]

CC1(C)OC2=C(C(=O)c3ccccc3C2=O)[C@H](NCc2ccccc2)[C@H]1O
active: [1] 2.64 µM | [2] 2.64 µM | [11] 2.09 µM | [12] 3.72 µM | [13] 0.59 µM | [4] 1.18 µM | [5] 8.33 µM | [6] 1.48 µM | [18] 1.05 µM | [7] 5.26 µM | [15] 2.09 µM | [8] 2.96 µM | [16] 2.35 µM | [19] 4.18 µM | [9] 2.09 µM | [10] 4.18 µM | [17] 4.69 µM

COC(=O)Nc1ccc(-c2nc(N3CCOCC3)c3cnn(C4CCN(Cc5cccnc5)CC4)c3n2)cc1
active: [1] 0.059 µM | [11] 0.0469 µM | [12] 0.743 µM | [13] 0.118 µM | [5] 1.05 µM | [14] 0.001 µM | [7] 2.96 µM | [15] 0.0833 µM | [8] 0.059 µM | [16] 0.0743 µM | [19] 4.69 µM | [9] 0.118 µM | [10] 1.48 µM
inactive: [4] | [6]

CC1(C)CCC(c2ccc(Cl)cc2)=C(CN2CCN(c3ccc(C(=O)NS(=O)(=O)c4ccc(N[C@H](CCN5CCOCC5)CSc5ccccc5)c(S(=O)(=O)C(F)(F)F)c4)cc3)CC2)C1
active: [1] 6.62 µM | [11] 5.9 µM | [12] 9.35 µM | [3] 0.0833 µM | [13] 0.833 µM | [4] 0.0148 µM | [5] 0.332 µM | [6] 0.0105 µM | [7] 0.105 µM | [15] 0.0935 µM | [16] 13.2 µM | [19] 7.43 µM | [9] 0.332 µM | [17] 20.9 µM

COC(=O)C[C@](O)(CCCC(C)(C)O)C(=O)O[C@@H]1C(OC)=C[C@]23CCCN2CCc2cc4c(cc2[C@H]13)OCO4
inactive: [1] | [2] | [3] | [4] | [5] | [6] | [8] | [16] | [19] | [9] | [17]

Clc1ccc2ncc(-c3cccc(NC4CNC4)n3)n2c1
active: [1] 8.33 µM | [11] 5.9 µM | [12] 16.6 µM | [3] 11.8 µM | [13] 26.4 µM | [5] 23.5 µM | [6] 5.9 µM | [7] 23.5 µM | [8] 14.8 µM | [16] 20.9 µM | [19] 20.9 µM | [9] 5.26 µM | [10] 16.6 µM | [17] 16.6 µM
inactive: [4]

O=C(O)c1ccc2c(c1)nc(Nc1cccc(Cl)c1)c1ccncc12
active: [1] 5.9 µM | [2] 6.62 µM | [12] 9.35 µM | [3] 6.62 µM | [13] 2.64 µM | [4] 1.66 µM | [5] 10.5 µM | [6] 5.26 µM | [18] 3.32 µM | [15] 14.8 µM | [8] 10.5 µM | [16] 3.72 µM | [19] 18.7 µM | [9] 6.62 µM | [10] 10.5 µM

CC(=O)c1c(C)c2cnc(Nc3ccc(N4CCNCC4)cn3)nc2n(C2CCCC2)c1=O
active: [1] 23.5 µM | [2] 5.9 µM | [11] 18.7 µM | [12] 23.5 µM | [13] 11.8 µM | [4] 26.4 µM | [5] 0.833 µM | [6] 23.5 µM | [14] 7.43 µM | [18] 14.8 µM | [7] 18.7 µM | [8] 18.7 µM | [16] 20.9 µM | [9] 20.9 µM | [10] 14.8 µM | [17] 5.9 µM
